Among all 410,000 compounds or so, about 6,400 (1.6%) were called active. Inconclusive results (about 20%) are left out. What follows is part of a selection rich in actives, with near analogues and random picks from the rest. Unmarked numbers belong to inactive results. Calls come from the whole dose curve; as a rule, active = well fitted inhibition curve with a large enough effect; inconclusive = small, poorly fitted or top-dose-only effect; inactive = no such curve, though single readings can be large or run the other way.
molecular target: Glucagon-like peptide 1 receptor (Homo sapiens) (UniProt P43220); assay: qHTS of GLP-1 Receptor Inverse Agonists (Inhibition Mode); conditions: HEK293 GLP-1R CRE-luciferase, luminescence, 24 h, GLP-1R form is constitutively active; series mostly up to 38.3 µM; activity change, negative = inhibition: at the top concentration; note: nearly all actives have a fitted effect of over 55% in size
Sequence (P43220 whole entry, looked up): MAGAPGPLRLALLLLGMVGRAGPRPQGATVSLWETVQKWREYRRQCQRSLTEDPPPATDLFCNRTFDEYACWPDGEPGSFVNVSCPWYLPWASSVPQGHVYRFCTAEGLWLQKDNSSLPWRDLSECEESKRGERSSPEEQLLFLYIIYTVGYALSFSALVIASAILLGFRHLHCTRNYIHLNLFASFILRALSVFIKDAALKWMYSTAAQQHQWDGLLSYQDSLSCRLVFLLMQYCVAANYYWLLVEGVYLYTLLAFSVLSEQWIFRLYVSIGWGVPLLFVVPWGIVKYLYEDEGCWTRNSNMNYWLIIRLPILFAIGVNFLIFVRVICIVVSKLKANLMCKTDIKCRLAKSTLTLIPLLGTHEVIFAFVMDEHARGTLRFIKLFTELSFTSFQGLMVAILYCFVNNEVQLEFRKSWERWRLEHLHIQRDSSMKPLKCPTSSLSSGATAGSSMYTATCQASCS
Procedure, shortened: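 Seeding at 200 cells/uL, 12 h culture, 24 hr compound treatment, then luciferase reagent and a luminescence read; cells are HEK293 stably expressing a constitutively active GLP-1R plus cAMP-responsive luciferase.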
% is set by controls: 0 for no effect and ±100 for the full control effect; potency is the fitted concentration of half-maximal effect.

SMILES | activity change, negative = inhibition | Potency
CCOC(=O)C1CCCN(C(=O)c2cc(-c3cccs3)oc2C)CC1 (centres undefined) | -20.4% | 
CN(C)S(=O)(=O)N1CCC(Oc2cccc(C(=O)NCCCC3CCCC3)c2)CC1 |  | 10 µM (active)
O=C(CCNC(=O)c1ccccc1Cl)NCc1ccco1 | 16.7% | 
CC1(C(=O)Nc2ccc3c(c2)OCCO3)CN(S(C)(=O)=O)CC(=O)N1Cc1cccc(F)c1 (centres undefined) | 6.12% | 
O=C1C[C@@H]2c3c(cccc3CN1Cc1ccccc1)C[C@@H](O)[C@H]2O | 26.3% | 
Cn1c(=O)c2cc(NC(=O)NCCc3cccs3)ccc2n1Cc1cccc(C(F)(F)F)c1 | -22.3% | 
C[C@H]1CN([C@@H](C)CO)C(=O)CCCn2nncc2CO[C@@H]1CN(C)S(=O)(=O)c1cccc(C#N)c1 | -6.94% | 
COc1cc(C=C(OC(C)=O)c2ccc3c(c2)OCO3)cc(OC)c1OC | 15.3% | 
Clc1nc(NC2CCCC2)nc(N2CCOCC2)n1 | 30.6% | 
Cc1ccc(-c2nc3c(Cl)cc(C(F)(F)F)cn3c2Cc2cccc(Cl)c2)cc1 | 8.32% | 
O=c1cc(Cn2nnc(-c3ccc(Cl)cc3)n2)nc2sccn12 | 0% | 
O=C(c1ccc(Cl)cc1)c1ccc(OCC(O)CN2CCCCC2)cc1 (centres undefined) |  | 5.01 µM (active)
CCCCCCSc1ccc([C@@H]2[C@H]3C(=O)N(CC)C(=O)[C@H]3[C@]3(C(=O)OC)CCCCN23)cc1 | -8.07% | 
CC(=O)NN=C(C)c1ccc(NC(=O)C2CC2)cc1 | -13.4% | 
COc1ccccc1-c1sc2ccccc2c1-c1ccc(C(C)=O)cc1 |  | 10 µM (active)
CSCCC(C(=O)NC(C)(C)C)n1c(-c2ccccc2)nc2ccccc21 (centres undefined) | 11% | 
CC(=O)c1ccc(Nc2nc(C(N)c3ccccc3Cl)cs2)cc1 (centres undefined) | -8.94% | 
O=C(NCCC1CCCCN1S(=O)(=O)c1cccs1)C(=O)Nc1ccc(F)cc1F (centres undefined) |  | 6.31 µM (active)
Cc1ccc(F)cc1NC(=O)CSCc1c(C)noc1C | -3.47% | 
CCc1ccccc1OCC(=O)Nc1ccc(C)c(S(=O)(=O)N2CCCCCC2)c1 |  | 8.91 µM (active)
CC1CCCCN1S(=O)(=O)c1ccc(S(=O)(=O)N(CC(=O)Nc2ccccc2)Cc2cccs2)cc1 (centres undefined) |  | 11.2 µM (active)

SMILES | activity change, negative = inhibition | Potency
Cc1ccc(C(=O)Nc2ccc(C(=O)O)cc2)cc1S(=O)(=O)Nc1ccccc1 | -7.85% | 
Cc1ccccc1S(=O)(=O)N1[C@@H](c2cccc(Cl)c2)C(C(=O)OC(C)(C)C)=CC[C@H]1c1ccc(Cl)cc1 | 26% | 
CCOc1ccc(S(=O)(=O)N(CC(=O)NCC(F)(F)F)Cc2ccco2)cc1 | 16% | 
COc1ccccc1C(=O)NC(=S)Nc1ccc(N2CCOCC2)cc1 | -5.24% | 
CCCCNC(=O)c1ccc(-n2c(=S)[nH]c3ccccc3c2=O)cc1 | 11.5% [at 7.66 µM] | 
S=C(Nc1ccc(Cl)cc1Cl)N1CCCC1 | 7.41% | 
O=[N+]([O-])c1ccc(CN2CC(N3CCC(c4ccccc4)CC3)CS2(=O)=O)cc1 (centres undefined) | -15.4% | 
Cc1ccccc1NC(=O)Cc1nc(COC(=O)CNC(=O)c2ccc(Cl)cc2Cl)cs1 | 4.36% | 
NC(=S)N/N=C/c1coc2cc(Cl)ccc2c1=O | 8.08% | 
COCCNc1nc(NCc2ccc(NC(C)=O)cc2)c2sccc2n1 | -0.0128% | 
CCN1C(=O)[C@@H]2[C@@H](c3ccc(-c4ccc(OC)cc4)c(OC)c3)N3CCC[C@@]3(C(=O)OC)[C@@H]2C1=O | 2.32% | 
O=C(C[C@H]1CC[C@H]2[C@@H](COC[C@H](O)CN2C(=O)c2ccccn2)O1)N1CCN(c2ccccc2)CC1 | 0.39% | 
CC1(C(=O)NS(=O)(=O)C2CC2)CCCN(C(=O)CSc2ccccc2)C1 (centres undefined) | 19.1% | 
Cc1csc(SCC(=O)Nc2ccc(C)c(S(=O)(=O)N(C)C)c2)n1 | 4.33% | 
COc1ccc2c(c1)CCCO[C@]21O[C@H](CCO)C[C@H](O)[C@H]1O | -1.05% | 
CCOc1ccc(/C=N/NC(N)=S)cc1 | -13.1% | 
COc1cc(C(=O)N2CCOC23CCN(Cc2ccccc2)CC3)cc(OC)c1OC | -13.8% | 
CC(=O)N1CCN(Cc2cc(=O)oc3cc(C)ccc23)CC1 | 8.45% | 
O=C(NNC(=O)C1CCN(c2ncccn2)CC1)c1ccccc1 | 13.1% | 
CCOC(=O)/C(=N\Nc1cc(Cl)ccc1Cl)N1CCN(C)CC1 |  | 10 µM (active)
Cc1cc2oc(C(=O)N(Cc3ccc(Cl)cc3)Cc3ccco3)c(C)c2cc1Cl | 6.07% | 

SMILES | activity change, negative = inhibition | Potency
CCCC/C=C/c1cccc2nncn12 | 5.17% | 
CC(C)(C)c1ccc(CN2C(=O)c3ccccc3S2(=O)=O)cc1 |  | 10 µM (active)
O=C1CCC(C(=O)OCC(=O)Nc2ccc(OC(F)F)cc2)=NN1 | 0.906% | 
Cc1ccccc1N1CCN(Cc2nc(Cc3ccccc3F)no2)CC1 |  | 11.2 µM (active)
COc1cc(C(=O)NC2CCN(Cc3ccccc3)CC2)cc(Cl)c1OC(C)C |  | 10 µM (active)
N#CCSc1ccccc1NC(=O)CN1C(=O)NC(CCc2ccccc2)C1=O (centres undefined) | 4.84% | 
COc1ccc(C2=Nc3ccccc3NC(=O)C2N(C(=O)c2cc3ccccc3[nH]2)c2ccccc2)cc1 (centres undefined) | -2.32% | 
CC1(C(=O)NS(=O)(=O)c2cccc(F)c2)CCN1C(=O)c1cccc2ccccc12 (centres undefined) | 25.7% | 
Cc1nc(NC(=O)C2CCCCC2)sc1C |  | 8.91 µM (active)
COCCNC(=O)c1cc2c(Br)ccc(Br)c2nc1N | 3.82% | 
CCCCN(CC)CCCNC(=O)CS(=O)(=O)Cc1nc(-c2cccc(OC)c2)oc1C | 0% | 
CCOc1ccc(NC(=O)CCS(=O)(=O)c2cccc3nsnc23)cc1 | -0.803% | 
COc1ccc(C(C)C)cc1-c1ccc2nncn2c1 | 16.1% | 
Cc1cc(Nc2ccc(C)c(C)c2)n2ncnc2n1 | 11.7% | 
O=C1CCNCCN1[C@H](CO)Cc1ccccc1 | 11.1% | 
CCOc1ccc(NC(=O)c2cn(C3CCCCC3)c(=O)c3c2c2ccccc2n3C)cc1 | 6.66% | 
N#Cc1nc(N)nc(N(c2ccccc2)c2ccccc2)n1 |  | 12.6 µM (active)
CN1OC[C@@H]2CN(C(=O)c3cccc4ccccc34)[C@H](c3ccc(N4CCCCC4)cc3)C[C@@H]21 | 3.98% | 
COc1cnn(-c2ccc([N+](=O)[O-])cc2)c(=O)c1Cl | 16% | 
Cc1ccc(Nc2c(-c3ccc(Cl)cc3)nc3sccn23)c(C)c1 |  | 14.1 µM (active)
Oc1ccc(N2CCN(C(=S)NCc3ccccc3)CC2)cc1 | -61.1% | 

SMILES | activity change, negative = inhibition | Potency
CCCCNC(=S)N/N=C1\CCCCc2ccccc21 |  | 11.2 µM (active)
COc1ccccc1N1CCN(S(=O)(=O)CCNC(=O)COc2ccc(F)cc2)CC1 | -20.4% | 
O=S(=O)(Cc1ccc(Cl)cc1Cl)c1ccc(Cl)cc1 |  | 12.6 µM (active)
CC(=O)Oc1cc2c(C(=O)NCCN3CCOCC3)c(C)oc2c2ccccc12 |  | 10 µM (active)
COc1ccc(C(=O)O/N=C(\N)Cc2ccc(Cl)cc2Cl)cc1OC |  | 8.91 µM (active)
CCOC(=O)c1c(NC(=O)COC(=O)c2ccc(S(=O)(=O)C(F)F)cc2)sc(C(=O)N(C)C)c1C | 12.2% | 
Cn1nc(-c2ccccc2)c(CO)c1Sc1ccccc1 | -24% | 
CCOc1ccc(CCN2C(=O)C(=O)N([C@@H](Cc3ccc(O)cc3)CN3CCC[C@H]3CN3C(=O)C(=O)NC[C@@H]3CC(C)C)C[C@@H]2Cc2ccccc2)cc1 | 3.91% | 
c1ccc(Nc2nc(N3CCOCC3)c3ccccc3n2)cc1 |  | 10 µM (active)
Nc1cc(=O)c2[nH]cnc2[nH]1 | 2.06% | 
CCCC(=O)N1CCC1(C)C(=O)NCc1ccc(C(C)C)cc1 (centres undefined) | 17.7% | 
Cc1cc2c(cc1C)N1C(=O)c3cc4ccccc4cc3NC(=O)C1C(=O)N2 (centres undefined) | 9.55% | 
CCOC1=C2[C@H]([C@H]3C(=O)N(c4ccccc4)C(=O)[C@H]3C1)[C@@H](c1ccccc1)N(S(=O)(=O)c1ccc(C)cc1)[C@H]2c1ccccc1 | 10.2% | 
Cc1nc2ccccc2c(C(=O)O)c1-c1ccccn1 | -10.1% | 
CCN(CC(=O)NCc1cccs1)S(=O)(=O)c1ccc(NC(C)=O)cc1 | 9.52% | 
CCN1C(=O)[C@H]2[C@@H](c3ccc(-c4ccc(OC)cc4)cc3)N[C@@](Cc3ccccc3)(C(=O)OC)[C@H]2C1=O | -7.01% | 
CC1=C(C(=O)N2CCOCC2)CC(CC(=O)NCc2cccc3ccccc23)C(=O)N1CCC1=CCCCC1 (centres undefined) | -26.4% | 
O=C(Cc1ccc([N+](=O)[O-])cc1)NCCS(=O)(=O)N1CCN(c2ccccc2)CC1 | -2.98% | 
O=C(Cc1ccc(-c2ccccc2)cc1)NC(c1ccccc1)c1ccccc1 | 4.75% | 
CCOc1ccc(NS(=O)(=O)c2ccc(C(=O)NCC3CCCO3)cc2)cc1 (centres undefined) | 12% | 
CCOc1ccccc1/C=N/Nc1nc2ccccc2o1 | 4.76% | 
